# Reference: the supplement of paper PMC11732987, “Enantioselective OTUD7B fragment discovery through chemoproteomics screening and high-throughput optimisation” (Communications Chemistry, 2025)
# A number with no mark means an inactive call.
# Key:
# Assay in all cases: log2 ratio of Biotin-Ahx-Ub-VS probe labelling (fragment/DMSO); higher = less target engagement (more negative = stronger competition), active = hit call of the paper (q ≤ 0.05, log2 ratio ≤ -1)
# Details in all cases: compound concentration: 200 uM; treatment time: 3 h
# OTUD6B = biological target: T1, OTUD6B (UniProt Q8N6M0)
# T1 sequence (whole entry): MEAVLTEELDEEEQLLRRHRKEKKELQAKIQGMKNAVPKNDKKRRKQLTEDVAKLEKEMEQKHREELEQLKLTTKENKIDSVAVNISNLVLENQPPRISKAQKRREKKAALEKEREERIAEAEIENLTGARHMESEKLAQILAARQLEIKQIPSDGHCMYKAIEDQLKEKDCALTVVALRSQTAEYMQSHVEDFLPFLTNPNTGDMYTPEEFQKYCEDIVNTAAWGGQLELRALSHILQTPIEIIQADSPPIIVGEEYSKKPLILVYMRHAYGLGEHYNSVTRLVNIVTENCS
# Summary of the method: (§1)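 Labelled DUBs were enriched with NeutrAvidin, digested with LysC and trypsin, and run by diaPASEF LC-MS/MS. The labelling used Biotin-Ahx-Ub-VS at 0.5 µM final for 1 h on HEK293T lysate (495 µg per sample) previously treated in triplicate with fragment at 200 µM or vehicle for 3 h. Values are average log2 fragment/vehicle ratios by unpaired t-test on global-median-normalised Spectronaut quantities of proteins with ≥2 unique peptides.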
# OTUD7B = biological target: T2, OTUD7B (UniProt Q6GQQ9)
# T2 sequence (whole entry): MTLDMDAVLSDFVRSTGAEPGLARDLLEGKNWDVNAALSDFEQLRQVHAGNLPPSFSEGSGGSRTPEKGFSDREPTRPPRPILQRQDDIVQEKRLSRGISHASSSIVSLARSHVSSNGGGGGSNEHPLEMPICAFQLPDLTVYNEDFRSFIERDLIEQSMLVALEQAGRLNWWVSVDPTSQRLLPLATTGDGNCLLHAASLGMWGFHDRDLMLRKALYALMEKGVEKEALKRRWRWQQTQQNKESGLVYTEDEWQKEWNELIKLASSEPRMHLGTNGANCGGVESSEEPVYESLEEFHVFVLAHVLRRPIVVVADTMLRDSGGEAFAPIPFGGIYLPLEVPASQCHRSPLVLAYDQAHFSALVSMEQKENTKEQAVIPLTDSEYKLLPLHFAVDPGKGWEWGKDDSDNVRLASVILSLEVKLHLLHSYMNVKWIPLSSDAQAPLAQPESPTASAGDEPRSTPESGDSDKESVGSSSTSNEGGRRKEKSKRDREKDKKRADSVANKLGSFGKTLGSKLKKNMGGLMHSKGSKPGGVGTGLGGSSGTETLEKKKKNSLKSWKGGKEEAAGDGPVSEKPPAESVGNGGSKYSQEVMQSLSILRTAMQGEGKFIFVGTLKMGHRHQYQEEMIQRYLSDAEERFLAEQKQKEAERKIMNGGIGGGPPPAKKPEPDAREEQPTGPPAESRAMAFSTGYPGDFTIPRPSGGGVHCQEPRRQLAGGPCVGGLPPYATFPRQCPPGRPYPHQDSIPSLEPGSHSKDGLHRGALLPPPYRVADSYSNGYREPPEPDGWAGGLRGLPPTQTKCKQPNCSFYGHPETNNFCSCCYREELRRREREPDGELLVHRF
# Summary of the method: as §1
# PRPF8 = PRPF8 (UniProt Q6P2Q9)
# Summary of the method: as §1
# PSMD7 = biological target: T3, PSMD7 (UniProt P51665)
# T3 sequence (whole entry): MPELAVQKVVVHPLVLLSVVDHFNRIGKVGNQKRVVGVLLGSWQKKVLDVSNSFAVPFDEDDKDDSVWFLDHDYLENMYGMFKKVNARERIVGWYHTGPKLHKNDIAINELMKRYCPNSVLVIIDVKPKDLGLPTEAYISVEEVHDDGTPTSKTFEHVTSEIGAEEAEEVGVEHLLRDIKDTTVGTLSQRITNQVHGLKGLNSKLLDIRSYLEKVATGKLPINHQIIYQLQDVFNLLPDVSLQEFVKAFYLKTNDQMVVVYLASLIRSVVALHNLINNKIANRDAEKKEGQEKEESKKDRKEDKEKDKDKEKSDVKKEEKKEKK
# Summary of the method: as §1
# UCHL1 = UCHL1 (UniProt P09936)
# UCHL1, sequence (P09936 whole entry, looked up): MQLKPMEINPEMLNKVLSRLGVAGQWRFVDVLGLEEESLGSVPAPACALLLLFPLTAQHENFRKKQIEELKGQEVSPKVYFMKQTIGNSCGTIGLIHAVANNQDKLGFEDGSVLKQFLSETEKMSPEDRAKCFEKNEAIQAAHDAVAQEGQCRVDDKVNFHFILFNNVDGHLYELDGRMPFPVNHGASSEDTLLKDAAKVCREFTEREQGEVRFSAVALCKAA
# Summary of the method: as §1
# UCHL3 = biological target: T4, UCHL3 (UniProt P15374)
# T4 sequence (whole entry): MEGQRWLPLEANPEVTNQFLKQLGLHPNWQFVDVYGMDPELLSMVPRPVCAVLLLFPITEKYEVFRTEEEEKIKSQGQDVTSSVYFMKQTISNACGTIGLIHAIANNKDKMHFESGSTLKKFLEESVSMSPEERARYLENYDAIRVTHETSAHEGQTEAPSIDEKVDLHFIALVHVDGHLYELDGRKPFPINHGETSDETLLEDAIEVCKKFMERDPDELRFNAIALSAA
# Summary of the method: as §1
# UCHL5 = biological target: T5, UCHL5 (UniProt Q9Y5K5)
# T5 sequence (whole entry): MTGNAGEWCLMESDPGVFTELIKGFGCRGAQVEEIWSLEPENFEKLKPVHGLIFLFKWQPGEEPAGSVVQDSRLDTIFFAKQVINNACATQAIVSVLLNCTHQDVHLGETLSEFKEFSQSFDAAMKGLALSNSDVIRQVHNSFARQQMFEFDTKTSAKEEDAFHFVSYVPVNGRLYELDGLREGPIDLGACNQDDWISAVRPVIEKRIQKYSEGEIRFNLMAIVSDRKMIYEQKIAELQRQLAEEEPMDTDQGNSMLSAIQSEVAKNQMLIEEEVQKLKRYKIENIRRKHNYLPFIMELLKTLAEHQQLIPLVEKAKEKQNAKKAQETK
# Summary of the method: as §1
# USP10 = USP10 (UniProt Q14694)
# USP10, sequence (Q14694 whole entry): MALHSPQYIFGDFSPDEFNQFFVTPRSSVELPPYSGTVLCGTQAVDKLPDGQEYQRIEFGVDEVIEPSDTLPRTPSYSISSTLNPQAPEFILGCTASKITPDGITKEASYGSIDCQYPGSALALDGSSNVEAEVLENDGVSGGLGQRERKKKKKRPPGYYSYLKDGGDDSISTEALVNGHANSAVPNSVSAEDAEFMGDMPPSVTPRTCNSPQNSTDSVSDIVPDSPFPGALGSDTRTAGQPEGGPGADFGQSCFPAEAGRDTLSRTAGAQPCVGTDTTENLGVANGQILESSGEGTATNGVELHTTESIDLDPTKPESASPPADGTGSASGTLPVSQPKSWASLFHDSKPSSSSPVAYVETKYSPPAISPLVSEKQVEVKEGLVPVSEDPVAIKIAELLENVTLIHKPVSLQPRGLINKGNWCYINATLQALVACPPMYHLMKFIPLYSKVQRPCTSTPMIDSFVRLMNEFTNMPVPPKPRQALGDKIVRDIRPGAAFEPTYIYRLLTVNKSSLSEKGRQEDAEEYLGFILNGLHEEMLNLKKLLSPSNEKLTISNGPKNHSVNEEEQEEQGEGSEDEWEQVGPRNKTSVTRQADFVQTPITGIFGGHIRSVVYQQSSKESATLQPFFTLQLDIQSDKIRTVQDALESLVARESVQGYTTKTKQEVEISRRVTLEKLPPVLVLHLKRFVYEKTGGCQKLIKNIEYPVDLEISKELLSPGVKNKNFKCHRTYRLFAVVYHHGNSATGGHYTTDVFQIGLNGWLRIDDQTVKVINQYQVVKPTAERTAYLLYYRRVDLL
# Summary of the method: as §1
# USP15 = biological target: T6, USP15 (UniProt Q9Y4E8)
# T6 sequence (whole entry): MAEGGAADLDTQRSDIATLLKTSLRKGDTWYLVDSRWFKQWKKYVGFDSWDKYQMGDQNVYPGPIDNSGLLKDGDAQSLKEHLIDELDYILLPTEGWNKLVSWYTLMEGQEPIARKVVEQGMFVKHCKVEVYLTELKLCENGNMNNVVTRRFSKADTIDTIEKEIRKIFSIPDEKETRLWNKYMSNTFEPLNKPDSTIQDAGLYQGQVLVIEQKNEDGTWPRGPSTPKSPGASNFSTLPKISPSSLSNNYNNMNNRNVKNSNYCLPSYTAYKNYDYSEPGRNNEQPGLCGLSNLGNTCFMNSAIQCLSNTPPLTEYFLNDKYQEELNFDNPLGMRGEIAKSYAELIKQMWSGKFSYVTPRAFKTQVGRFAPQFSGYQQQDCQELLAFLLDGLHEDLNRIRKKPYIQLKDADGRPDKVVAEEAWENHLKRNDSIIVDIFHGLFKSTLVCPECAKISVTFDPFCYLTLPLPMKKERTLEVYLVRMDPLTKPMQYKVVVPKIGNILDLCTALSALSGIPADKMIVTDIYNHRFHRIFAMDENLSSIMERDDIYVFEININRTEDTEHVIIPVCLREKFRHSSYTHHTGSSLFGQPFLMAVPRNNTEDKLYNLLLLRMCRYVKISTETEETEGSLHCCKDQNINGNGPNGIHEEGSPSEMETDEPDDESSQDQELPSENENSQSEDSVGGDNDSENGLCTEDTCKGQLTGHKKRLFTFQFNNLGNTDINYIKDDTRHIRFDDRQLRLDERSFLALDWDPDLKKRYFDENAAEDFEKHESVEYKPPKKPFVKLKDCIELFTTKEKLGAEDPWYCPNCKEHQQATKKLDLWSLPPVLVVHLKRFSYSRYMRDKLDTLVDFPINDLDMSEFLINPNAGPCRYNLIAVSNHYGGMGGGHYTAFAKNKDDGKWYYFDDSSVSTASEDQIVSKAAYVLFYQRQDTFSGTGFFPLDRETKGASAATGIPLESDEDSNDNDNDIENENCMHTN
# Summary of the method: as §1
smiles,measurement,setting,value
Cc1ccccc1C1(CNC(=O)CCl)CCOCC1,log2 ratio of Biotin-Ahx-Ub-VS probe labelling,OTUD6B,-0.054
same,log2 ratio of Biotin-Ahx-Ub-VS probe labelling,OTUD7B,-0.293
same,log2 ratio of Biotin-Ahx-Ub-VS probe labelling,PRPF8,-0.0655
same,log2 ratio of Biotin-Ahx-Ub-VS probe labelling,PSMD7,-0.0606
same,log2 ratio of Biotin-Ahx-Ub-VS probe labelling,UCHL1,-1.45 (active)
same,log2 ratio of Biotin-Ahx-Ub-VS probe labelling,UCHL3,0.231
same,log2 ratio of Biotin-Ahx-Ub-VS probe labelling,UCHL5,-0.272
same,log2 ratio of Biotin-Ahx-Ub-VS probe labelling,USP10,-0.0236
same,log2 ratio of Biotin-Ahx-Ub-VS probe labelling,USP15,-0.102
